Four molecules from ChEMBL document CHEMBL1961873, “Compounds: GSK PKIS; Assays: Nanosyn kinase panel” (2012) can be followed below.

In experiment [1] the target is T1, Ephrin type-B receptor 2 (Homo sapiens) (UniProt P29323).
T1 sequence (whole entry): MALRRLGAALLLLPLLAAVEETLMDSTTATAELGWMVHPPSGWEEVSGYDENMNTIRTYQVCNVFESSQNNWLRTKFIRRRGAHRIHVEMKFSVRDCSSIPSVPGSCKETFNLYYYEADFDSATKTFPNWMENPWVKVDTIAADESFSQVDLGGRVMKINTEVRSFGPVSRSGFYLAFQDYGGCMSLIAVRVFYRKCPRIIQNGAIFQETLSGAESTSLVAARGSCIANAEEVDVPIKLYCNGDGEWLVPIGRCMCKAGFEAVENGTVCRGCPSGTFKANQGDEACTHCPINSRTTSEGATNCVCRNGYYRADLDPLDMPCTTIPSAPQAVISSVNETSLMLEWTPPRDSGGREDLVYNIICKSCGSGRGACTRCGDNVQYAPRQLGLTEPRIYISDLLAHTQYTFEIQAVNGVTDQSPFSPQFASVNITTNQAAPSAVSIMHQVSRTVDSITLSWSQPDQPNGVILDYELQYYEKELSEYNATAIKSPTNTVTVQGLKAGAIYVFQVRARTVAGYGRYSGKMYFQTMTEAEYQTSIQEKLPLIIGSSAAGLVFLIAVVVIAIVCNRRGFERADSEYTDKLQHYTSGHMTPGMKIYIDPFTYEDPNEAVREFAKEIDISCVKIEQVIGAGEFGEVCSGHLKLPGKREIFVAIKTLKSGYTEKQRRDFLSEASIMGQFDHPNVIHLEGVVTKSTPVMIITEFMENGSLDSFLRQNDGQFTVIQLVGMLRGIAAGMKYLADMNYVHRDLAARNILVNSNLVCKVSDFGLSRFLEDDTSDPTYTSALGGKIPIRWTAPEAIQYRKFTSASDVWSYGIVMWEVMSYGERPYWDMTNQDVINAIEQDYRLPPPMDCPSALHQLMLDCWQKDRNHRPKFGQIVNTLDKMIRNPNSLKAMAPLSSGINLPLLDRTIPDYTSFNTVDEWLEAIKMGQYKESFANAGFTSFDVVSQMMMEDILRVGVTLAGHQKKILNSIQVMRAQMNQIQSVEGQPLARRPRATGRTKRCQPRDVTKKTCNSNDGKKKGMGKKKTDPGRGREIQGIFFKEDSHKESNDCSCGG
Particulars: at 1 µM.

For experiment [2], the target named is T2, Ephrin type-B receptor 3 (Homo sapiens) (UniProt P54753).
T2 sequence (whole entry): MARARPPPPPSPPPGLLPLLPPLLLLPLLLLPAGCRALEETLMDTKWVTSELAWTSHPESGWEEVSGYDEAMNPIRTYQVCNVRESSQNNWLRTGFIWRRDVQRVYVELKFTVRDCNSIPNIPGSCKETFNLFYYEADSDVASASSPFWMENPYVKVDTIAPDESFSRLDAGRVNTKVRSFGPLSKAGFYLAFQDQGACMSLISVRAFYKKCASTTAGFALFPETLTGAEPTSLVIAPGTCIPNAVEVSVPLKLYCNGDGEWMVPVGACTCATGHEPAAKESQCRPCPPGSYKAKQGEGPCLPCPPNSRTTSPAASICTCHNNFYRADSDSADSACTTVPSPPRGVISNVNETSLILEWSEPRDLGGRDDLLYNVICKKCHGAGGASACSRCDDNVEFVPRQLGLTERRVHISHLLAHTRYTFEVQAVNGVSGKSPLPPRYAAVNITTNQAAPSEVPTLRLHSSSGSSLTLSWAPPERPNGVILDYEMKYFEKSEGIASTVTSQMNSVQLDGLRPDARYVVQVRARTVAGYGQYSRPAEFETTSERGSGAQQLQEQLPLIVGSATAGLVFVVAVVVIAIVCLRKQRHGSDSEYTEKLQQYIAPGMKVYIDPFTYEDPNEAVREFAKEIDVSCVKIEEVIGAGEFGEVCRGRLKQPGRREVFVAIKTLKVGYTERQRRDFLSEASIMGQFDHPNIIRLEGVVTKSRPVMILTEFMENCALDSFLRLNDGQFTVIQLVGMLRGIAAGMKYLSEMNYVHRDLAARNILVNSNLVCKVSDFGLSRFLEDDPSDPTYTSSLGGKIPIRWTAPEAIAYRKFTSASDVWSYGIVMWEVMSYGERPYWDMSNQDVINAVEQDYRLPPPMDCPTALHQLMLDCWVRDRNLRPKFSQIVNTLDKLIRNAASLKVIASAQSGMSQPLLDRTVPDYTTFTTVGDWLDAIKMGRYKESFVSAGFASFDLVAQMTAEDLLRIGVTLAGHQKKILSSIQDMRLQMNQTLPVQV
Particulars: at 0.1 µM.

In experiment [3] the target is T2, Ephrin type-B receptor 3 (Homo sapiens). Particulars: at 1 µM.
Experiment [4] concerns the target T3, Ephrin type-B receptor 4 (Homo sapiens) (UniProt P54760).
T3 sequence (whole entry): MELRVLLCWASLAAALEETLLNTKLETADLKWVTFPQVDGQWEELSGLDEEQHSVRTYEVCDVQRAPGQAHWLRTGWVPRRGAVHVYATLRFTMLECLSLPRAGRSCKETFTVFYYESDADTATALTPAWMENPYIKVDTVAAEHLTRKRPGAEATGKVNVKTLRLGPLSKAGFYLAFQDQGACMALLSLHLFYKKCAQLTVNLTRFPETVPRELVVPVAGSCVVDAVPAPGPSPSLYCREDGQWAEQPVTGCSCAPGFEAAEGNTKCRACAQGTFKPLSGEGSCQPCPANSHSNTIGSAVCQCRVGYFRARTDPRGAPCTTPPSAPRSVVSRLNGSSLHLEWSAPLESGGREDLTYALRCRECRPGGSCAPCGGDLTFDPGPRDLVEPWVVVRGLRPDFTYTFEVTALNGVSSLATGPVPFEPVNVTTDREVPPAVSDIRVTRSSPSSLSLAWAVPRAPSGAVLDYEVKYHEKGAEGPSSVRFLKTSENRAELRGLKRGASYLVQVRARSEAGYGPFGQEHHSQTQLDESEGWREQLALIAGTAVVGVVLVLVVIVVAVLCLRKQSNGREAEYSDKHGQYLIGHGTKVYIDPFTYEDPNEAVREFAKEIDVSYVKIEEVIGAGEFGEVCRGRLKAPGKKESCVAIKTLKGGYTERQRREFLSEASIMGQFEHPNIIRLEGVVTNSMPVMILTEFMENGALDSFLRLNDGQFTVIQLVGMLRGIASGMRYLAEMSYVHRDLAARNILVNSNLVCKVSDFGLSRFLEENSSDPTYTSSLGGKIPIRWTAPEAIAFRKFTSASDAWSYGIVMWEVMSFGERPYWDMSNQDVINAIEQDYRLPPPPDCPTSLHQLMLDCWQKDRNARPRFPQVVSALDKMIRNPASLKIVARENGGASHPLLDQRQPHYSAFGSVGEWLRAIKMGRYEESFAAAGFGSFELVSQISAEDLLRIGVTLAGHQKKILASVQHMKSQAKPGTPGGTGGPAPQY
Particulars: at 0.1 µM.

For experiment [5], the target named is T3, Ephrin type-B receptor 4 (Homo sapiens). Particulars: at 1 µM.
Experiment [6] concerns the target Receptor tyrosine-protein kinase erbB-2 (Homo sapiens) (UniProt P04626). Particulars: at 0.1 µM.
For experiment [7] the target is unchanged. Particulars: at 1 µM.
Experiment [8] has as its target Receptor tyrosine-protein kinase erbB-4 (Homo sapiens) (UniProt Q15303). Particulars: at 0.1 µM.
Experiment [9] has the same target. Particulars: at 1 µM.
Experiment [10] concerns the target Tyrosine-protein kinase Fer (Homo sapiens) (UniProt P16591). Particulars: at 0.1 µM.
The target is the same in experiment [11]. Particulars: at 1 µM.
Experiment [12] deals with Tyrosine-protein kinase Fes/Fps (Homo sapiens) (UniProt P07332). Particulars: at 0.1 µM.
Tyrosine-protein kinase Fes/Fps (Homo sapiens), sequence (P07332 whole entry): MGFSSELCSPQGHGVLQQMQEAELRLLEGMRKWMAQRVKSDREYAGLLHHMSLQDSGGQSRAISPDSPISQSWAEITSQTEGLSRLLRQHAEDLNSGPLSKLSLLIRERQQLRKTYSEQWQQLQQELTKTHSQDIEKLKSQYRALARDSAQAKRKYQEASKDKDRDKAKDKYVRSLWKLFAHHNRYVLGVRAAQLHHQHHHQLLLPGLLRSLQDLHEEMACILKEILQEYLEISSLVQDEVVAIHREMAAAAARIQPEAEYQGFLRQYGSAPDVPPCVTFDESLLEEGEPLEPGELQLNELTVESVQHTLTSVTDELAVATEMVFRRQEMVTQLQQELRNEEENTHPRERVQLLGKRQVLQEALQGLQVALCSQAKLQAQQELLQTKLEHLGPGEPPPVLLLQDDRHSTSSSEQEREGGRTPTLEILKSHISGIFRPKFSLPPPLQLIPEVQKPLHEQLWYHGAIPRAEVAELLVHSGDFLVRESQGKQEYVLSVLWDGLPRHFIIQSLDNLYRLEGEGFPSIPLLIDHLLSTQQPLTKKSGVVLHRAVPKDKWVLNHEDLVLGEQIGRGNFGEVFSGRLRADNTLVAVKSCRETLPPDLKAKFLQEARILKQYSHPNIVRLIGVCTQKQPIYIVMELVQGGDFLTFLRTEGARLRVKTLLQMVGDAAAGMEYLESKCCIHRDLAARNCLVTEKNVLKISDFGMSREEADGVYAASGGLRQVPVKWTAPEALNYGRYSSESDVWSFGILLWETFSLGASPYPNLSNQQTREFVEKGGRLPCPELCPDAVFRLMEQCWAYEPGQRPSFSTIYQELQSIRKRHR
The target is the same in experiment [13]. Particulars: at 1 µM.
Experiment [14] addresses Fibroblast growth factor receptor 1 (Homo sapiens) (UniProt P11362). Particulars: at 0.1 µM.
For experiment [15] the target is unchanged. Particulars: at 1 µM.
Experiment [16] deals with Fibroblast growth factor receptor 2 (Homo sapiens) (UniProt P21802). Particulars: at 0.1 µM.
Fibroblast growth factor receptor 2 (Homo sapiens), sequence (P21802 22-821 limits assumed): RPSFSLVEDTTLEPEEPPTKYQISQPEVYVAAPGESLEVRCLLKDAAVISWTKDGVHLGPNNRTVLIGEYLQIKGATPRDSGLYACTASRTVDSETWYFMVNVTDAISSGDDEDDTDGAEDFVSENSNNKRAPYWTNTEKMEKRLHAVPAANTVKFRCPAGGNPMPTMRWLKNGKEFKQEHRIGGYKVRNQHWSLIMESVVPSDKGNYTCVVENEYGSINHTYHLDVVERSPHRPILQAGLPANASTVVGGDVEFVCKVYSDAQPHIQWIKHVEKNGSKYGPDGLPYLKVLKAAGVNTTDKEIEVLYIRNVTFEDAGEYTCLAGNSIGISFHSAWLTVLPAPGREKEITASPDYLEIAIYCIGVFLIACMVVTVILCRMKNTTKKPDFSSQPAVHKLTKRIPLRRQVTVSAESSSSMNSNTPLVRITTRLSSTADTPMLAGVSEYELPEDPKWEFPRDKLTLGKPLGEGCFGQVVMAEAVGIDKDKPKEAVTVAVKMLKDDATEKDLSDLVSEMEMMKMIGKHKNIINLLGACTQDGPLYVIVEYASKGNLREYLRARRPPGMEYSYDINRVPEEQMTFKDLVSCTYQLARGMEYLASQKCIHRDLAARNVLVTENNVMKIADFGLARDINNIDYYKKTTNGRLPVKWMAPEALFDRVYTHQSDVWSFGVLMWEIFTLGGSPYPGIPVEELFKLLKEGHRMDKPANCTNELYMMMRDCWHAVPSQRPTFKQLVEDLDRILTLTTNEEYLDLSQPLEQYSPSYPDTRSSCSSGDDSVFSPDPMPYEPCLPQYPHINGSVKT
The target is the same in experiment [17]. Particulars: at 1 µM.
Experiment [18] addresses Fibroblast growth factor receptor 3 (Homo sapiens) (UniProt P22607). Particulars: at 0.1 µM.
For experiment [19] the target is unchanged. Particulars: at 1 µM.
For experiment [20], the target named is Fibroblast growth factor receptor 4 (Homo sapiens) (UniProt P22455). Particulars: at 0.1 µM.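 Further: values are mean percent inhibition of FGFR4.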
Fibroblast growth factor receptor 4 (Homo sapiens), sequence (P22455 22-802 limits assumed): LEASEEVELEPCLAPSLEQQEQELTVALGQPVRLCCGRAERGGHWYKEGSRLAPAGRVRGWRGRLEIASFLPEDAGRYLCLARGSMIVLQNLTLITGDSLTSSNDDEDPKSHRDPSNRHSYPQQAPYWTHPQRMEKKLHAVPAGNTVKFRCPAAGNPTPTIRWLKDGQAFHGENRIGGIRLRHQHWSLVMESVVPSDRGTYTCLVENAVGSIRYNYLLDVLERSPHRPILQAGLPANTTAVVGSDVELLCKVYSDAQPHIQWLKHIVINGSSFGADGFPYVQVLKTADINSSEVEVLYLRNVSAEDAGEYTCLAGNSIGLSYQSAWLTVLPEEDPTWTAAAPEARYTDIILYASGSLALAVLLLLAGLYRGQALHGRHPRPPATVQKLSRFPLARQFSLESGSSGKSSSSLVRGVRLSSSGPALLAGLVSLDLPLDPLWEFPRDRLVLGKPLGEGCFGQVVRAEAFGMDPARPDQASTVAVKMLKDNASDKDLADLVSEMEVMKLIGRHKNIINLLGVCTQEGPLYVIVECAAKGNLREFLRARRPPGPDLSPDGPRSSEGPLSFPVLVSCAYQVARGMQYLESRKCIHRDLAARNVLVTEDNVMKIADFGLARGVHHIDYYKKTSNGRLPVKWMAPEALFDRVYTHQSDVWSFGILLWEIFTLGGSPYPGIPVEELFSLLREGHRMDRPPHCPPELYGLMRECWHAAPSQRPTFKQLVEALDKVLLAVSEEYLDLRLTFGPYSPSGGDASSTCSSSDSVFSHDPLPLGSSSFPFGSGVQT

Tyrosine-protein kinase Fer (Homo sapiens), sequence (P16591 whole entry, looked up): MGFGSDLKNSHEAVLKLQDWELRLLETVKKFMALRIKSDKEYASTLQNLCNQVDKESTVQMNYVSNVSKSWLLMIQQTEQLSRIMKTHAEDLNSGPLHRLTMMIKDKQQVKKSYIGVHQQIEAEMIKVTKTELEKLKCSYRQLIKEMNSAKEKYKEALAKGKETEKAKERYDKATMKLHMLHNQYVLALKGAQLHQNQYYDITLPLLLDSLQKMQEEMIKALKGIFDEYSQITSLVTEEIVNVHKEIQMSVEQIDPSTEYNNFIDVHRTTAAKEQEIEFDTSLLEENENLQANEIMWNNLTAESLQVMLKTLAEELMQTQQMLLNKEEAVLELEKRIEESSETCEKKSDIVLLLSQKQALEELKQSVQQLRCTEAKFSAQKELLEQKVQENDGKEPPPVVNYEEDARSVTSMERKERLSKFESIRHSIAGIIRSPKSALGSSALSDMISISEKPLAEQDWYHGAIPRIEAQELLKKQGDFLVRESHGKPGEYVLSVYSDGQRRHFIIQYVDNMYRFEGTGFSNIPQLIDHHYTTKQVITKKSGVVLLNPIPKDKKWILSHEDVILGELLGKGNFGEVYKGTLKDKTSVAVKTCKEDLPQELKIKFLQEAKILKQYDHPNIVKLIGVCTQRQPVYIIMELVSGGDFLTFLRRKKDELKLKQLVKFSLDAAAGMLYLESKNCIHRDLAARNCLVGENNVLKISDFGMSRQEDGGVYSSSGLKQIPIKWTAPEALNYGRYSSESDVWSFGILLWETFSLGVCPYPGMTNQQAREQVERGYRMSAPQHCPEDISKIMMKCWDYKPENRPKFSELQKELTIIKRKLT
Fibroblast growth factor receptor 3 (Homo sapiens), sequence (P22607 23-806 limits assumed): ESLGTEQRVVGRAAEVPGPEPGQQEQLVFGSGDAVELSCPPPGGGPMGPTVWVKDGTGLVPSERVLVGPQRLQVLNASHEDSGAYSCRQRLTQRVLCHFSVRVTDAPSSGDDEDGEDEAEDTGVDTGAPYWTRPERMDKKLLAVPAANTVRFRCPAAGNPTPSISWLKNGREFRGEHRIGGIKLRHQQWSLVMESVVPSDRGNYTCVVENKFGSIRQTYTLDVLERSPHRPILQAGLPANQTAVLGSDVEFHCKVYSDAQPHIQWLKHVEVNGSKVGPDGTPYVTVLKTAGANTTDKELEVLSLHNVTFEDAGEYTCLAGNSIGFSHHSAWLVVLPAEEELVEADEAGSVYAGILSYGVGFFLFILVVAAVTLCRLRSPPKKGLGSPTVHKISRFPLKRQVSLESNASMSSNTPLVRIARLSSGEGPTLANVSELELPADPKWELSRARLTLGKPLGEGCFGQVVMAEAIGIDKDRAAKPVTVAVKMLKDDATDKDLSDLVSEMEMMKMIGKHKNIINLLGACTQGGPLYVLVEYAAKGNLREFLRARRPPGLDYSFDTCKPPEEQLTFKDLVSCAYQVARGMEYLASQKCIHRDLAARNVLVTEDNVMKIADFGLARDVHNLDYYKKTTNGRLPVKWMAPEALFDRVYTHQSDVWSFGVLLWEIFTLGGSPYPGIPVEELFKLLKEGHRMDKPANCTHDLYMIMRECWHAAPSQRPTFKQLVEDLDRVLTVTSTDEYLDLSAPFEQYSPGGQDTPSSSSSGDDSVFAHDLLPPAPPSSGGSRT
Fibroblast growth factor receptor 1 (Homo sapiens), sequence (P11362 22-822 limits assumed): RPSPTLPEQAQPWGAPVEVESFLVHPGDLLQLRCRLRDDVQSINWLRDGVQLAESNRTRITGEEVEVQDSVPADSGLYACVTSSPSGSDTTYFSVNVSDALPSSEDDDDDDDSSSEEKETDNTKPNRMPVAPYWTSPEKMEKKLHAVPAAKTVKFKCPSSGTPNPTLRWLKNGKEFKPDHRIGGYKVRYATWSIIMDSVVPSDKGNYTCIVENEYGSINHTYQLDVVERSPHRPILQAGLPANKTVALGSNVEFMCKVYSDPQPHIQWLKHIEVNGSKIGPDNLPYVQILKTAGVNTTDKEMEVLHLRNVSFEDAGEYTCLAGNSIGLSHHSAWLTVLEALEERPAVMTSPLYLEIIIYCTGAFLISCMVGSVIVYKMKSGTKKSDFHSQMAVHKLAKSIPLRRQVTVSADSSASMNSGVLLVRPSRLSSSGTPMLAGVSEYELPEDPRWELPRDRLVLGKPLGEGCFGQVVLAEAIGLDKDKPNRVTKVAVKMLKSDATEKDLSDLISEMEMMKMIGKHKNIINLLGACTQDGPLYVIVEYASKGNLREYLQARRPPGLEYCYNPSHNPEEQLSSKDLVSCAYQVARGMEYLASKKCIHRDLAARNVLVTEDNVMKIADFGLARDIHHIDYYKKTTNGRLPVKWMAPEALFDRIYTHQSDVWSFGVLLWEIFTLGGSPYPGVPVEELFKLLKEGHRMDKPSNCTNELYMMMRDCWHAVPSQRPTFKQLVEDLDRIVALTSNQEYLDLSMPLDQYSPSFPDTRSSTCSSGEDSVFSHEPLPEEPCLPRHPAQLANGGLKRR

On to `Nc1ncc(-c2cccc(S(N)(=O)=O)c2)c2scc(-c3ccc(F)c(Cl)c3)c12`, for which the inhibition in experiment [1] is 88.7%; in [2], 9.18%; in experiment [3], 22%; in experiment [4], 49.3%; in experiment [5] it was 87.1%; in experiment [6], 4.06%. For the same molecule, the inhibition came out at 6.32% in experiment [7]; 13.2% in experiment [8]; 29.6% in experiment [9]; 5.25% in [10]; 30% in experiment [11]; 4% in experiment [12]. Also, the inhibition in experiment [13] was 7.1%; in [14], 2.01%; in experiment [15], 16.1%; in experiment [16] it was 8.86%; in experiment [17] it was 32.8%; in experiment [18], 6.12%. For the same molecule, the inhibition in experiment [19] was 23.3%; in experiment [20] it was 2.27%.

With `CCN(CC)S(=O)(=O)c1ccc(OC)c(Nc2ncc(-c3ccccc3)o2)c1`, the inhibition in experiment [1] was determined as 15.1%; in experiment [2] it was 3.77%; in experiment [3], 0.54%; in [4] it was 0.17%; in experiment [5], 7.93%; in experiment [6], 0.91%. Also, the inhibition in experiment [7] came out at 2.81%; in experiment [8] it was 7.08%; in experiment [9], 6.51%; in experiment [10], 0.84%; in experiment [11] it was 4.52%; in [12], 0.12%. The inhibition in [13] is -0.42%; in [14] it was 0.18%; in [15] it was 23.7%; in [16], 15%; in experiment [17], 54.6%; in [18], 18.4%. The results for the inhibition in experiment [19] and in [20] were 59.5% and 2.44%, respectively.

For `COC(=O)Nc1nc2ccc(Oc3ccc(NC(=O)Nc4cccc(Cl)c4)cc3)cc2[nH]1`, the inhibition in [1] is 68%; in experiment [2], 4.58%; in experiment [3] it was 5.18%; in experiment [4] it was 4.66%; in [5], 14.4%; in experiment [6], -0.47%. Also, the inhibition stood at 5.3% in experiment [7]; 6.76% in experiment [8]; 9.87% in [9]; 1.61% in experiment [10]; 2.41% in experiment [11]; 1.11% in experiment [12]. Besides, the inhibition came to 0.57% in [13]; 2.31% in experiment [14]; 9.33% in experiment [15]; 2.67% in experiment [16]; 2.53% in experiment [17]; 2.97% in [18]. Also, the figures for the inhibition in experiment [19] and in [20] were 2.72% and 0.5%, respectively.

On to `O=C(Nc1n[nH]c2cc(-c3ccc(F)cc3)ccc12)C1CC1`, for which the inhibition in experiment [1] stood at 7.07%; in experiment [2], 5.69%; in experiment [3], 1.87%; in experiment [4], 1.47%; in experiment [5] it was 2.87%; in experiment [6], 1.75%. Moreover, the inhibition is -0.76% in experiment [7]; 6.81% in [8]; 11.6% in experiment [9]; 5.3% in [10]; 1.55% in [11]; 1.98% in experiment [12]. The inhibition was 2.43% in experiment [13]; 3.72% in experiment [14]; 5.84% in experiment [15]; 1.37% in experiment [16]; 3.08% in [17]; 4.83% in experiment [18]. In addition, the inhibition in [19] is 3.2%; in [20], -1.21%.

The term inhibition denotes the change of the read-out against control, counted positive when it falls.
